Laboratory results reported in PubChem BioAssay AID2732 (Emory University Molecular Libraries Screening Center, 2010).
About 8,200 (3.7%) of roughly 220,000 compounds were called active. The sample holds actives, similar compounds and a random draw of the others, so the mix is not that of the screen.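 How the source made its calls: active means compounds that reduced the stress-induced luciferase reporter signal by more than about 70% of percent inhibition (limit read from the data); inactive means the rest.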

Assay: blockers of ER-stress CHOP reporter expression – cell-based, unfolded protein response, luciferase reporter, primary screen (AID 2732);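 further: 0% = tunicamycin plus vehicle and 100% = wells without tunicamycin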
Settings: CHO-K1 CHOP-promoter luciferase, tunicamycin-induced, 15-18 h; at 10 µM; hits give high values
In the case of `COCc1cc(=O)oc2cc(NS(=O)(=O)c3ccc(C)cc3)ccc12`, the inhibition is reported as 9.01% (inactive).
With `Cc1nc(COc2cccc(Cl)c2)sc1C(=O)/C=C/N(C)C` the inhibition was -1.3% (inactive).
For `Cc1ccc(N2C(=O)CN=C2Nc2nc(C)cc(C)n2)cc1`, the inhibition was 17% (inactive).
In the case of `CC(C)(C)C1C/C(=C/c2ccco2)C(=O)/C(=C/c2ccco2)C1` (stereo not drawn), the inhibition is reported as 108% (active).
In the case of `CCNC(=S)N1CCN(c2ncccn2)CC1`, the inhibition is reported as 6.67% (inactive).
In the case of `CC(C)S(=O)(=O)c1csc(NC(=O)Nc2ccc(Cl)cc2)c1Cl`, the inhibition is reported as -24.8% (inactive).
In the case of `NC(=O)Cc1ccc2c(c1)[nH]c1ccccc12`, the inhibition is reported as -13.9% (inactive).
In the case of `COc1ccc(OC)c(NC(=O)N[C@H](Cc2ccccc2)C(=O)NN)c1`, the inhibition is reported as 17.5% (inactive).
In the case of `COc1ccc(NC(=O)COC(=O)CNC(=O)C2CCCCC2)cc1`, the inhibition is reported as 9.71% (inactive).
With `Cc1cc(C(=O)OCC(=O)Nc2nccs2)c2ccccc2n1` the inhibition was 23.3% (inactive).
For `Cc1cccc(N(CC(=O)N=Nc2c(O)[nH]c3ccccc23)S(C)(=O)=O)c1C`, the inhibition was 27% (inactive).
For `CSCC[C@H](NC(=O)NC1CCCC1)C(=O)O`, the inhibition was -0.23% (inactive).
For `O=C(CCCN1C(=O)/C(=C/c2ccco2)SC1=S)Nc1ccccc1`, the inhibition was 32.2% (inactive).
In the case of `CSC1=N/C(=C\c2ccc3c(c2)OCO3)C(=O)S1`, the inhibition is reported as 79.4% (active).
In the case of `Cc1c(NC(=O)CN2C(=O)C(=O)N(Cc3ccccc3)C2=O)c(=O)n(-c2ccccc2)n1C`, the inhibition is reported as -4.43% (inactive).
For `O=C(O)CCc1cccnc1`, the inhibition was 16.7% (inactive).
With `FC(F)(F)c1cc(-c2ccco2)nc(NCc2ccc(Cl)cc2)n1` the inhibition was 81.4% (active).
In the case of `Cc1nnc(SCc2cc(=O)[nH]c(N3CCN(Cc4ccccc4)CC3)n2)s1`, the inhibition is reported as 39.7% (inactive).
In the case of `c1ccc(-n2cccc2)c(N2CCCCC2)c1`, the inhibition is reported as -6% (inactive).
For `COc1cc(C=O)ccc1Oc1nnnn1-c1ccccc1`, the inhibition was 4.01% (inactive).
With `Cc1cc(C)c2cc(CN(Cc3nnnn3Cc3ccc(F)cc3)C3CCCC3)c(=O)[nH]c2c1` the inhibition was 8.91% (inactive).
For `CC(/C=C/c1ccccc1)=N\NC(=O)C1CC1(C)c1ccccc1` (stereo not drawn), the inhibition was 43.4% (inactive).
In the case of `COc1ccc(C2CC(c3ccccc3)=NN2C(=O)c2ccc(Cl)c([N+](=O)[O-])c2)cc1` (stereo not drawn), the inhibition is reported as -21.3% (inactive).
With `CCCCC(CCC(=O)Nc1ccc(C(=O)OCC)cc1)C(=O)O` (stereo not drawn) the inhibition was 14.7% (inactive).
With `CCCCN1C(=O)/C(=C2/C=CC=CN2C)SC1=S` the inhibition was -3.04% (inactive).
With `COC(OC)c1ccnc(SCc2ccccc2Cl)n1` the inhibition was 15.3% (inactive).
In the case of `C=C(C)Cn1c(C)cc(C)c(S(=O)(=O)c2ccccc2C)c1=O`, the inhibition is reported as 72.7% (active).
In the case of `Cc1nc(CNS(=O)(=O)c2cc([N+](=O)[O-])ccc2C)cs1`, the inhibition is reported as 24.2% (inactive).
For `C=CCn1c(C)cc(C2=NNC(=NCC)SC2)c1C`, the inhibition was 105% (active).
For `CCn1cc(C(=O)NCc2ccc3c(c2)OCO3)c2cc(OC)c(OC)cc2c1=O`, the inhibition was 33.4% (inactive).
For `CN(C(=O)CCn1c(=S)oc2ccccc21)C1CCCCC1`, the inhibition was 4.79% (inactive).
For `O=C(Nc1nnc(Cc2ccc(Cl)cc2)s1)c1ccncc1`, the inhibition was 2.85% (inactive).
With `O=C(Nc1ccc(Cl)cc1)/C(=C1\CCCN1)[N+](=O)[O-]` the inhibition was -6.93% (inactive).
For `S=C(NCC1COc2ccccc2O1)Nc1ccc(Br)cc1` (stereo not drawn), the inhibition was 81.2% (active).
For `CCOC(=O)c1sc2nc(C)[nH]c(=O)c2c1C`, the inhibition was 3.38% (inactive).
For `Cc1cccc(OP(=O)(Nc2c(C)n(C)n(-c3ccccc3)c2=O)Oc2cccc(C)c2)c1`, the inhibition was 71.4% (active).
For `Cn1c2ccccc2c2cc(/C=C(\NC(=O)c3ccccc3)C(=O)NCC(=O)O)ccc21`, the inhibition was -15.8% (inactive).
For `CCn1nccc1C(=O)Nc1ccc(Cl)c(Cl)c1`, the inhibition was 0.72% (inactive).
In the case of `CCOC(=O)c1nnn2c3ccccc3c(=O)n(C)c12`, the inhibition is reported as 8.91% (inactive).
With `Oc1[nH]c2ccc(Br)cc2c1N=Nc1nn[nH]n1` the inhibition was -5.13% (inactive).
For `O=C(O)CC12CC3CC(C1)CC(n1ncc(NCc4ccc(F)cc4)c(Cl)c1=O)(C3)C2`, the inhibition was -5.94% (inactive).
For `Cc1nn(Cc2ccccc2)c(C)c1C(=O)NCCN1C(=O)S/C(=C\c2ccc(F)cc2)C1=O`, the inhibition was 56.3% (inactive).
In the case of `C#CCOCCOCCOCCNc1nc(N2CCN(C(=O)[C@H](CCC(=O)O)n3cc(C(N)CO)nn3)CC2)nc(N2CCN(C(=O)[C@H](CCCCN)n3cc(C(N)CC(C)C)nn3)CC2)n1` (stereo partly drawn), the inhibition is reported as -22.6% (inactive).
For `CC(C)(C)c1ccc(C(=O)NCCn2c(N)c(C#N)c3nc4ccccc4nc32)cc1`, the inhibition was 86.5% (active).
With `CC12CN3CCN(CC(C3)/C1=N\NC(=O)c1ccccc1N)C2` the inhibition was 7.18% (inactive).
In the case of `CC(=O)Nc1ccc(C(=O)CSc2nc3ccc(C)cc3[nH]2)cc1`, the inhibition is reported as 37.2% (inactive).
In the case of `COc1ccc(-c2oc3ncn(Cc4ccco4)c(=N)c3c2-c2ccc(OC)cc2)cc1`, the inhibition is reported as -30.9% (inactive).
In the case of `Nc1c(C(=O)c2cccs2)sc2nsc(SCCN3CCCCC3)c12`, the inhibition is reported as -55.6% (inactive).
For `CN(C)S(=O)(=O)c1ccc(Cl)c(NC(=O)COC(=O)CC(NC(N)=O)c2ccc(Cl)cc2)c1` (stereo not drawn), the inhibition was -8.1% (inactive).
For `CCNCc1cc2cc(C)ccc2[nH]c1=O`, the inhibition was -7.23% (inactive).
In the case of `O=C(Nc1nc2ccc([N+](=O)[O-])cc2s1)c1ccc(S(=O)(=O)N2CCCc3ccccc32)cc1`, the inhibition is reported as 80.6% (active).
For `COc1ccc(C(=O)Nc2ncc3c(n2)-c2ccccc2CC3)cc1`, the inhibition was -1.8% (inactive).
In the case of `CN(CC(=O)Nc1ccc(F)cc1)CC(=O)Nc1ccc(Cl)c(S(=O)(=O)N2CCOCC2)c1`, the inhibition is reported as -2.81% (inactive).
With `Cc1cc(C)n(C(=O)c2ccc(S(=O)(=O)N3CCCC3)cc2)n1` the inhibition was 13% (inactive).
With `COC(=O)c1sccc1NC(=O)CC1C(=O)NCCN1C(=O)Nc1ccc(F)cc1F` (stereo not drawn) the inhibition was 12.3% (inactive).
With `CCCc1nc2ccccc2c(C(=O)OCc2nnc(-c3cc(OC)c(OC)c(OC)c3)o2)c1CC` the inhibition was 58% (inactive).
With `CC1(C)CC(N2CCN(C(c3ccccc3)c3ccccc3)CC2)=CC(=[N+]2CCCCC2)C1` the inhibition was 65.3% (inactive).
With `O=C(O)CCC(=O)Nc1nc2ccc([N+](=O)[O-])cc2s1` the inhibition was -7.8% (inactive).
With `Cc1ccc(S(=O)(=O)NC(=O)Nc2nc(-c3ccc(F)c(F)c3)cs2)cc1` the inhibition was 1.74% (inactive).
In the case of `Cc1ccc(-c2noc(CSc3nnc(-c4ccccc4)n3C)n2)cc1`, the inhibition is reported as 66.5% (inactive).
For `CCOC(=O)C(C)Sc1nc2ccccc2c(=O)n1CC1CCCCC1` (stereo not drawn), the inhibition was 99.3% (active).
For `CCC(=O)c1ccc(OCC(O)CN2CCN(c3cccc(C(F)(F)F)c3)CC2)cc1` (stereo not drawn), the inhibition was 84.2% (active).
For `CCNC(=O)CCc1nc(-c2ccc(C(C)(C)C)cc2)no1`, the inhibition was 91% (active).
In the case of `CCSc1nc(C)nc2c1oc1ccccc12`, the inhibition is reported as 97.9% (active).
With `COc1ccc(/C=N/NS(=O)(=O)c2ccc(NC(C)=O)cc2)cc1` the inhibition was 1.32% (inactive).
In the case of `O=C(N/N=C/c1c(Cl)[nH]c2ccccc12)c1sc2ccccc2c1Cl`, the inhibition is reported as 44.3% (inactive).
In the case of `CC(=O)NCC(O)c1ccc([N+](=O)[O-])cc1` (stereo not drawn), the inhibition is reported as 5.99% (inactive).
With `COc1ccc(C(C)=O)cc1COc1ccc(Cl)c(C)c1` the inhibition was 5.12% (inactive).
With `Nc1nc(NCC2CCCO2)nc(Nc2ccccc2F)c1[N+](=O)[O-]` (stereo not drawn) the inhibition was 12.4% (inactive).
For `Cc1cc(=O)oc2cc(OCC(=O)Nc3nnc(C4CC4)s3)ccc12`, the inhibition was 1.52% (inactive).
For `CCCc1ccc(C(=O)[C@@H]2[C@@H](C(C)=O)N3c4ccc(F)cc4C=C[C@@H]3[C@@]23C(=O)Nc2ccccc23)cc1`, the inhibition was 72.2% (active).
For `O=C(NCC1COc2ccccc2O1)C1(c2ccccc2)CCCC1` (stereo not drawn), the inhibition was 17.7% (inactive).
For `O=c1[nH]nc(SCCS(=O)(=O)c2ccc(F)cc2)n1-c1ccccc1C(F)(F)F`, the inhibition was 10.5% (inactive).
In the case of `COc1ccc(CCNC(=O)CSc2nc3[nH]ncc3c(=O)n2-c2cccc(C(F)(F)F)c2)cc1OC`, the inhibition is reported as 16.4% (inactive).
In the case of `COC(=O)c1cccc(NS(C)(=O)=O)c1`, the inhibition is reported as 27.4% (inactive).
For `COc1ccc(CCN2C(=O)c3[nH]nc(-c4ccccc4O)c3C2c2ccc(C)cc2)cc1OC` (stereo not drawn), the inhibition was 75.2% (active).
In the case of `Cc1ccc(NNC(=O)c2c(F)cccc2Cl)cc1Cl`, the inhibition is reported as 4.19% (inactive).
In the case of `O=c1oc2ccccc2cc1-c1csc(Nc2ccc(O)cc2)n1`, the inhibition is reported as -72.5% (inactive).
For `CCc1nc2sc(C(=O)O)c(N)c2c2c1CCCC2`, the inhibition was 3.45% (inactive).
For `O=C(Nc1ccccc1Cl)c1ccc2nsnc2c1`, the inhibition was -20.7% (inactive).
In the case of `CCOC(=O)c1ccc(N2C(=O)CC(N3CCC(C(=O)OCC)CC3)C2=O)cc1` (stereo not drawn), the inhibition is reported as 1.79% (inactive).
For `Fc1ccc(/C=N/Nc2nc(-c3cccnc3)nc3ccccc23)cc1`, the inhibition was 1.02% (inactive).
For `Cc1ccc(-c2csc(SCC(=O)Nc3cc(C)on3)n2)cc1`, the inhibition was 32.5% (inactive).
In the case of `Cc1nc(-c2ccccc2)sc1-c1nnc(C2CC2)o1`, the inhibition is reported as -9.64% (inactive).
With `O=C(CNS(=O)(=O)c1cccc(C(F)(F)F)c1)Nc1ccccc1F` the inhibition was -2.12% (inactive).
In the case of `O=C1NC(=Nc2ccc(Cl)cc2)SC1Cc1cccc(Cl)c1Cl` (stereo not drawn), the inhibition is reported as 94.3% (active).
In the case of `O=C(Nc1ccccc1)OCc1cn(-c2ccc(Cl)cc2)nn1`, the inhibition is reported as -8.26% (inactive).
With `O=C(CCCN1C(=O)/C(=C\c2ccco2)SC1=S)Nc1cccc2ccccc12` the inhibition was 73.2% (active).
In the case of `COc1ccc(N(Cc2ccccc2)S(=O)(=O)c2cccc(C(=O)O)c2)cc1`, the inhibition is reported as 3.03% (inactive).
For `O=C(Nc1ccccc1C(F)(F)F)N1CCCC1c1cccnc1` (stereo not drawn), the inhibition was 4.33% (inactive).
For `Cc1c(CCC(=O)O)c(=O)oc2cc3occ(-c4ccccc4)c3cc12`, the inhibition was 37.1% (inactive).
For `Cc1nc(NCCN)c(C#N)c2c1COC(C)(C)C2`, the inhibition was 74.9% (active).
With `Cc1ccc(CNC(=O)CC2Sc3ccccc3NC2=O)cc1` (stereo not drawn) the inhibition was -5.1% (inactive).
With `Nc1ccc(N=Nc2ccccc2Cl)c(N)n1` the inhibition was -4.49% (inactive).
For `C=CCn1c(Oc2ccc(C(=O)OC)cc2)nc2c1c(=O)n(C)c(=O)n2C`, the inhibition was 3.03% (inactive).
In the case of `CCOCCn1c(-c2ccccc2)nc2ccccc21`, the inhibition is reported as 5.67% (inactive).
With `CC1(C)CC2CC(C)(CN2c2ncnc3ccc(Br)cc23)C1` (stereo not drawn) the inhibition was 70.5% (active).
For `CCCc1c(C(=O)Nc2ccc(F)cc2)cnn1-c1ccccc1`, the inhibition was 14.9% (inactive).
